From PubChem BioAssay
Only some compounds are listed: those with a hit (about 1.6% of all), similar ones and a draw of the others.
IL1B cytotox: toxic to HUVEC cells under IL-1B stimulation. HUVEC cell count loss, Hoechst imaging, IL-1B stimulated. cell count reduction, % at 2 µM. 94,000 compounds, 0.41% hits;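 active = cell count reduction more than 3 SD above the screen-wide mean, cut at about 70% in these data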
IL1B NFkB pot: enhances IL-1B driven NFkB nuclear translocation; HUVEC IL-1B NFkB p65 nuclear translocation imaging; activation, % at 2 µM; 94,000 compounds, 0.3% hits; AID 819;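 active = activation above 40%, about the mean plus 3 SD, also judged a hit on visual image review; inconclusive = activation above 40% but not a hit on visual review; inactive = activation not above 40% and no visual hit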;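 also: percent activation is computed from the nuclear over cytoplasmic p65 intensity ratio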
IL1B NFkB inh: blocks IL-1B driven NFkB nuclear translocation in HUVEC cells. HUVEC IL-1B NFkB p65 nuclear translocation imaging. inhibition, % at 2 µM. AID 796. 94,000 compounds, 0.43% hits;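 active = inhibition above about 30% together with a positive call from visual inspection of the well image, limit read from the data; inconclusive = inhibition above a set limit but visual check negative; inactive = inhibition not above a set limit, visual check negative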;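 also: nuclear over cytoplasmic p65 intensity ratio measured by imaging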
TNFa cytotox: toxic to HUVEC cells under TNF alpha stimulation; HUVEC TNFalpha-stimulated, Hoechst cell count, imaging; cell count reduction, % at 2 µM; 93,000 compounds, 0.17% hits;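 active = cell count reduction exceeding the screen mean by over 5 SD, scaled to untreated wells per plate, cut at about 78% in these data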;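 also: cells counted after 24 h of TNF alpha exposure following the 1 h pretreatment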
VCAM1 TNFa inh: reduces TNF alpha induced VCAM1 expression in HUVEC; 95,000 compounds, 0.48% hits; HUVEC TNFa-induced VCAM-1 immunofluorescence, high-content imaging; inhibition, % at 2 µM;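 active = inhibition above the batch mean plus 3 SD, with images confirmed as a hit by eye, cut at about 37% in these data; inconclusive = inhibition above that limit but hit not confirmed in images; inactive = inhibition not above that limit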
cytoskel mod: modifiers of cytoskeleton assembly; HUVEC TNFa F-actin phalloidin imaging, high content; inhibition, % at 2 µM; 91,000 compounds, 0.18% hits; AID 836;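 active = inhibition above the batch mean plus 3 SD and confirmed as a hit by visual image inspection, cut at about 30% in these data, passing the limit was not always enough; inconclusive = above the inhibition threshold but rejected on visual inspection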
Of the large screens only hits and unclear results are named; the others gave an inactive call.

Cc1ccc(CN2CCC(c3nc4ccc(Cl)cc4[nH]3)CC2)cc1	IL1B NFkB inh 34.2
CC(NC(=O)c1ccccc1Cl)C(=O)O (stereo not drawn)	IL1B NFkB pot 66.6
Cc1cc(Oc2ccc(C#N)cc2)nc(N2CCOCC2)n1	IL1B NFkB inh 37
CCCC(C(=O)NC1CCCC1)N(CC1CCCO1)C(=O)c1snc(C(N)=O)c1N (stereo not drawn)	none
CCOC(=O)c1c(C)c(C(=O)NC2CCCCC2)c(C)n1CC	IL1B NFkB pot 154 (no result: IL1B NFkB inh)
COc1cc(/C=N/NC(=O)CSCc2ccc([N+](=O)[O-])cc2)cc(OC)c1OC	IL1B cytotox 89.4
O=C(c1ccc(COc2ccccc2Br)o1)N1CCCCCC1	none
CCCOc1cccc(C(=O)Nc2cccnc2)c1	IL1B NFkB pot 40.1
O=c1ccccn1Cc1c(F)cccc1Cl	none
Cc1ccc(CS(=O)(=O)Cc2ccc(C(=O)NCc3ccco3)o2)cc1	none
COc1ccc2c(C(F)(F)F)cc(=O)oc2c1C	none
CC(C)NC(=O)CSCc1c(F)cccc1Cl	none
Clc1ccc2nc(C3CCN(Cc4ccccc4)CC3)[nH]c2c1	none
CC(C)n1c(=S)[nH]c2ccccc2c1=O	IL1B NFkB inh 36.5
O=C(c1ccc(N2CCCC2=O)cc1)N1CCN(c2ccccc2)CC1	IL1B NFkB pot 43.5 (no result: TNFa cytotox, VCAM1 TNFa inh)
CCc1ccc(C(=O)/C=C/c2ccc([N+](=O)[O-])o2)cc1	IL1B NFkB inh 44, VCAM1 TNFa inh 49
COc1ccc(-c2nc(C#N)c(NCCCN(C)C)o2)cc1OC	VCAM1 TNFa inh 97
O=C(c1ccc(Br)cc1)c1cc([N+](=O)[O-])ccc1N1CCCCC1	VCAM1 TNFa inh 92
CCOC(=O)c1cnc(SCC(=O)Nc2cc(OC)cc(OC)c2)nc1N	IL1B NFkB pot 50
O=S1(=O)CC(O)C(Nc2ccccc2)C1 (stereo not drawn)	none
O=C(c1cnn2c1NC(c1ccc(Br)cc1)CC2C(F)(F)F)N1CCN(C23CC4CC(CC(C4)C2)C3)CC1 (stereo not drawn)	none
CC(C)(C)NC(=O)CSc1ccc(C(C)(C)C)cc1	none
S=c1[nH]nc(COc2ccc3c(c2)OCO3)n1-c1ccccc1	VCAM1 TNFa inh 97.0
CCOc1ccc(C2=Nn3c(nnc3-c3ccccc3OC)SC2)cc1	VCAM1 TNFa inh 99
COc1cc(/C=C(/C#N)C(=O)NCCc2c[nH]c3ccccc23)ccc1OCc1ccccc1F	VCAM1 TNFa inh 37
CCC(=O)N1CCc2cc(S(=O)(=O)N3CCN(C(=O)c4ccco4)CC3)ccc21	none
COc1cccc(C(=O)N/N=C/c2ccc(OC3CSC3)cc2)c1	TNFa cytotox 93.9 (no result: VCAM1 TNFa inh)
Cc1cc(C)n(-c2nc(-c3ccccc3)cs2)n1	none
CCCOC(=O)C1C2C=C[C@]3(CN(CCc4ccccc4)C(=O)[C@H]13)O2 (stereo partly drawn)	TNFa cytotox 82, VCAM1 TNFa inh 93
COc1ccc(Cl)cc1NC(=S)NCCc1c[nH]c2ccccc12	none
CCOC(=O)c1[nH]c(C)c(C(=O)Nc2cc(OC)ccc2OC)c1C	IL1B cytotox 79.6, IL1B NFkB inh 30.4
Cc1c(C)c2ccc(Oc3ccc([N+](=O)[O-])cc3C(F)(F)F)c(C)c2oc1=O	IL1B NFkB pot 67
CC1(C)OC(=O)C2(Cc3ccccc3N3CCCCC32)C(=O)O1 (stereo not drawn)	none
Cn1nc(-c2ccc(C(=O)O)cc2)c2ccccc2c1=O	none
CC(=O)c1cc2c(cc1NC(=O)CN1CCCCCCC1)OCO2	none
COn1c(=S)[nH]c2ccccc2c1=O	none
Cc1nc(SCC(=O)NCCc2ccccc2)nc(C)c1C	none
Cc1c(C(=O)OC(C)C)nnn1-c1nonc1N	none
O=C(NCc1ccco1)c1ccc(CS(=O)(=O)Cc2ccc(Cl)cc2)o1	TNFa cytotox 79.1, VCAM1 TNFa inh 92.8
CC1CC(=O)NN=C1c1ccc(N(C)C)c([N+](=O)[O-])c1 (stereo not drawn)	none
Cc1cc(=O)oc2ccc(OCC(=O)N(Cc3ccc(F)cc3)Cc3ccco3)cc12	none
COc1cc(NC(=O)c2ccc(COc3ccccc3Br)o2)cc(OC)c1OC	none
COc1ccccc1C(=O)NCC1CCN(c2ccc(S(=O)(=O)N3CCOCC3)cc2)CC1	none
Cc1cc(Cl)ccc1OCC(=O)NCCOc1nc(N2CCOCC2)nc(N2CCOCC2)n1	none
